# According to PubChem BioAssay (EPA / NIEHS):
# Inconclusive results are not listed. Active and inactive are the calls of the source. The calls were made as follows: active = hit-call score of the fitted dose curve at least 0.9, where 1 is the maximum; inconclusive = response in the unintended direction; inactive = score below 0.9.
# Test: ACEA_ER_AUC_viability: ACEA Biosciences xCELLigence Real-Time Cell Analysis on Estrogen Receptor Agonism for Viability (AID 2283782);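 also: continuous compound exposure with impedance area under curve over 80 h; hit means loss of impedance signal meaning reduced cell growth or viability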
# In short: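 T47D cells preconditioned in phenol red-free RPMI with charcoal-stripped FBS, then dosed with 8-point 1:4 series from 100 uM (up to 0.5% DMSO). Impedance monitored up to ~80 h; area-under-curve loss versus DMSO taken as viability.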
SMILES,AC50,outcome
CC(Cl)CN(C)C (configuration not stated),34.9 µM (active),–
C=C(C)C(=O)OCC1CO1 (configuration not stated),–,inactive
Oc1ccc(I)cc1,73.7 µM (active),–
Cc1c([N+](=O)[O-])cc2c(c1[N+](=O)[O-])C(C)(C)CC2(C)C,82.3 µM (active),–
O=C(O)C(F)(F)OC(F)(F)C(F)(F)OC(F)(F)C(=O)O,–,inactive
C=CC(=O)OCC(F)(F)C(F)F,–,inactive
N#Cc1ccc(O)cc1,–,inactive
